From the supplement of paper PMC10849652
The full data set covers some 7,900 targets. This sample favours those with a hit. About 0.6% of all pairs of compound and target were hits. Unmarked numbers belong to inactive results.

Compound: C1CCN(C1)C(=O)NC2=CC=CC(=C2)NC3=NC=C(C(=N3)NCCC4=CN=CN4)Br
Experiment: log2 fold change, soluble protein after heating vs DMSO (PISA); higher = thermal stabilisation; K562 cells, 10 uM, 30 min; active = over 0.2 and 3.5 SD of the protein, either way, in both replicates (recomputed)
Outline: (§1)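 K562 cells (2×10^6 cells/mL) were treated with 10 μM compound for 30 min, and aliquots were heated for 3 min over 48°C-58°C. Pooled aliquots were extracted in PBS with 0.5% NP-40 at 4°C, and the supernatant after 21,000xg for 90 min was measured by TMTpro 16plex LC-MS/MS with channel sums equalised. Reported thermal stability, relative to control samples and from duplicates, is a log2 fold change.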

Sequence of UniProt Q9BWU1 (Q9BWU1 whole entry, looked up): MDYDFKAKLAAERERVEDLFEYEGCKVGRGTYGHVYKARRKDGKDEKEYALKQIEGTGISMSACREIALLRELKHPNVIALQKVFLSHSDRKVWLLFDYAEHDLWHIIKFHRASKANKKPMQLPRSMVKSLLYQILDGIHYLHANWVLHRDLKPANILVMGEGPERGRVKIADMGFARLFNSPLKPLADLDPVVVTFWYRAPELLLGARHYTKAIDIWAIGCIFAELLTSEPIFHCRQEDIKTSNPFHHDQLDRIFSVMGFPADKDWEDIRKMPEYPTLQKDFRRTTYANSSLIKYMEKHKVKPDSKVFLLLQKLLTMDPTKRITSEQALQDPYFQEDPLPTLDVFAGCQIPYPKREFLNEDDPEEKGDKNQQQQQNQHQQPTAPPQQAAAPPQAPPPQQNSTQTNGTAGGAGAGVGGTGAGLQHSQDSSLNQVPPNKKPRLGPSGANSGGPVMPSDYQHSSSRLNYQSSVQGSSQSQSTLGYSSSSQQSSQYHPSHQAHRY
Sequence of UniProt Q9UIB8 (Q9UIB8 whole entry, looked up): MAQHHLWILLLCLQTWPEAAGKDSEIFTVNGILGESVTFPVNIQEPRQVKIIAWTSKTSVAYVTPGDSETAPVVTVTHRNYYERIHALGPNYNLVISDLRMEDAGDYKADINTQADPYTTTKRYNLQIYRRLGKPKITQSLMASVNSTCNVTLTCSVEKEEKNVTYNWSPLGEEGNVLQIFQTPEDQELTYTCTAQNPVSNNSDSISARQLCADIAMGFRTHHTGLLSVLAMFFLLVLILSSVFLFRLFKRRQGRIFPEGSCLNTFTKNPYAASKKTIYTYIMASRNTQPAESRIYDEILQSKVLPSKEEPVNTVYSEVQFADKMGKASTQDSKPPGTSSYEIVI
Sequence of UniProt Q16740 (Q16740 whole entry, looked up): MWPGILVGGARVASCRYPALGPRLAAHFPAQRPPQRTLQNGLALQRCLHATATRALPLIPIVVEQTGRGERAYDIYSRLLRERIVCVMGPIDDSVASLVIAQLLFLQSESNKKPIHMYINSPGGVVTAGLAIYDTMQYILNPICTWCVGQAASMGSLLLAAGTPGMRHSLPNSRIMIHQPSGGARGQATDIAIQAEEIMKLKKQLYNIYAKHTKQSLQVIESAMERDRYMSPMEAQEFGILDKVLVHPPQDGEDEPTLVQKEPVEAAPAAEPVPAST
Sequence of UniProt P30281 (P30281 whole entry, looked up): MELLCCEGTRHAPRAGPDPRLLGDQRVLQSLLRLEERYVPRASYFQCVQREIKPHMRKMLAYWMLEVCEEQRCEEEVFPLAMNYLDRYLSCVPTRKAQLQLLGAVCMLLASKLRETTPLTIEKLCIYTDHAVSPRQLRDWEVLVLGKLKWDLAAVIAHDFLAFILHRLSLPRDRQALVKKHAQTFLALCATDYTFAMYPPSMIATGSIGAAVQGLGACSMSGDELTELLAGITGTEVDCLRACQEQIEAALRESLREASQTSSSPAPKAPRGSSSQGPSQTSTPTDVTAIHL
Sequence of UniProt A8MTT3 (A8MTT3 whole entry, looked up): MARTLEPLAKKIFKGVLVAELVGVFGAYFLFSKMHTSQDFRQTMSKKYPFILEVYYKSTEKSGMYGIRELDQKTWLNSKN
Sequence of UniProt O95273 (O95273 whole entry, looked up): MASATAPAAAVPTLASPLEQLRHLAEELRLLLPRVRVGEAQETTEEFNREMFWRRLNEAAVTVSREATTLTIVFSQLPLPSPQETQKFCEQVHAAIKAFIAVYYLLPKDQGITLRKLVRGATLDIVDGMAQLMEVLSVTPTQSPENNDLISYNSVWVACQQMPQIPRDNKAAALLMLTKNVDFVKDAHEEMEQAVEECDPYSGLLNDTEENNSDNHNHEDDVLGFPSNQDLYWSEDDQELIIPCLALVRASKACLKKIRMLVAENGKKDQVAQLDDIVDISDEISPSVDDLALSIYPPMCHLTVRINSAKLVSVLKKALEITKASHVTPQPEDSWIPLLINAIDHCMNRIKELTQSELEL
Sequence of UniProt Q00535 (Q00535 whole entry, looked up): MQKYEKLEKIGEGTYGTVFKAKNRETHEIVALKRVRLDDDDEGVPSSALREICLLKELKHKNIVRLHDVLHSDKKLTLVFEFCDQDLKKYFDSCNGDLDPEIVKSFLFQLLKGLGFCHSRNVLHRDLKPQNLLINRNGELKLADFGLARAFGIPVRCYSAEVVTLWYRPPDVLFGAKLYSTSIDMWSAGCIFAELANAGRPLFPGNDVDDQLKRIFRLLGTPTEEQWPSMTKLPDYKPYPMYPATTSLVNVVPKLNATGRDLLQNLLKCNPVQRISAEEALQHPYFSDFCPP
Sequence of UniProt P09497 (P09497 whole entry, looked up): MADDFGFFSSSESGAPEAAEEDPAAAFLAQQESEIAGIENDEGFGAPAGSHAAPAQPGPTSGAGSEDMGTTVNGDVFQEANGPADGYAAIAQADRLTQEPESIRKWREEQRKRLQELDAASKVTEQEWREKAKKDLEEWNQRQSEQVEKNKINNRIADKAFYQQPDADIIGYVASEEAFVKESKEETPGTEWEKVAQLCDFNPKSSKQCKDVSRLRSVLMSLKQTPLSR
Sequence of UniProt O75153 (O75153 whole entry, looked up): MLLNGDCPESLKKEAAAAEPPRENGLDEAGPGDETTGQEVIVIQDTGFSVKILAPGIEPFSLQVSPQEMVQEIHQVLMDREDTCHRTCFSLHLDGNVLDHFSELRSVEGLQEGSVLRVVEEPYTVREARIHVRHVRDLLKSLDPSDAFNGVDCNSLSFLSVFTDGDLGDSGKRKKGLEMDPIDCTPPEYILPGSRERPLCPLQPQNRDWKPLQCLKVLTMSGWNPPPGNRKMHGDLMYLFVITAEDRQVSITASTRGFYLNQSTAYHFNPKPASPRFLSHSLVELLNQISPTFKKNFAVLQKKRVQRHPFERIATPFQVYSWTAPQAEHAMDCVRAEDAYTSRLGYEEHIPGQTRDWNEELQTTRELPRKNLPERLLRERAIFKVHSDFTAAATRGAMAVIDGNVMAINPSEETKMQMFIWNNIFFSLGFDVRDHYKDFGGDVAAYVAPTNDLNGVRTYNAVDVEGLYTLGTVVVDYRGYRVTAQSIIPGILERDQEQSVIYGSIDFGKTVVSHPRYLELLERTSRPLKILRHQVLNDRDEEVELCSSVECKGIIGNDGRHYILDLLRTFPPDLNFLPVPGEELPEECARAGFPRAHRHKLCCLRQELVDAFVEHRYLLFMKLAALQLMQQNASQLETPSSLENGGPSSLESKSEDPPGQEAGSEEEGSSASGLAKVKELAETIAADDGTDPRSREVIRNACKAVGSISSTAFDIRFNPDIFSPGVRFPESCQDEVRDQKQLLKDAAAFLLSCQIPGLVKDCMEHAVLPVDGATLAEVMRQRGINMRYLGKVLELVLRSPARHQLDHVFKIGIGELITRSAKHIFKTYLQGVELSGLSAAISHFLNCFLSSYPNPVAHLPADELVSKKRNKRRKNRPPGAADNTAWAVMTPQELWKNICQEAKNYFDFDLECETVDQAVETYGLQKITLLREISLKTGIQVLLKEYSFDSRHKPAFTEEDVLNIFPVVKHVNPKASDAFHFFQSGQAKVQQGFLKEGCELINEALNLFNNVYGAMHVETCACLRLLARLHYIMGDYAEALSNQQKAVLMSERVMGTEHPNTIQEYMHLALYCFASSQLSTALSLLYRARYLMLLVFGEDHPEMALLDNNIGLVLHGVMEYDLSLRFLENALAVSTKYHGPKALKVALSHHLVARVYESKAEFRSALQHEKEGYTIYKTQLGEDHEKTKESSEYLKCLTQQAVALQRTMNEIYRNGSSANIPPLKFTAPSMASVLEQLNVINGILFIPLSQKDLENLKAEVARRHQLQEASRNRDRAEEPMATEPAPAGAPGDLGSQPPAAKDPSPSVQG
Sequence of UniProt Q92828 (Q92828 whole entry, looked up): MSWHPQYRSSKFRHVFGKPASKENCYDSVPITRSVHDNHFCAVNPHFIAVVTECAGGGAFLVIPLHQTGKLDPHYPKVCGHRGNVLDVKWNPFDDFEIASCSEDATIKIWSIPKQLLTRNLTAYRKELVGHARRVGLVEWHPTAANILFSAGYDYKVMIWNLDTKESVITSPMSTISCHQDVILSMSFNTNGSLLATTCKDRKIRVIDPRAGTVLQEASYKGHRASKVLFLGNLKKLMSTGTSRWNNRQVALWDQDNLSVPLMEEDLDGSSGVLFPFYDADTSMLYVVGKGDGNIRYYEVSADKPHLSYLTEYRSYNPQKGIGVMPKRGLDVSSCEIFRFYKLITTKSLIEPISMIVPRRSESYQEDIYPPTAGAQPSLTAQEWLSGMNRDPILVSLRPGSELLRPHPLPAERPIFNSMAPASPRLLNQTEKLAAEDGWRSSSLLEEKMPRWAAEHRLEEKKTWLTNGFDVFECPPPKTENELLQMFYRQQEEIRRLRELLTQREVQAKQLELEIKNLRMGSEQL
Sequence of UniProt O95628 (O95628 whole entry, looked up): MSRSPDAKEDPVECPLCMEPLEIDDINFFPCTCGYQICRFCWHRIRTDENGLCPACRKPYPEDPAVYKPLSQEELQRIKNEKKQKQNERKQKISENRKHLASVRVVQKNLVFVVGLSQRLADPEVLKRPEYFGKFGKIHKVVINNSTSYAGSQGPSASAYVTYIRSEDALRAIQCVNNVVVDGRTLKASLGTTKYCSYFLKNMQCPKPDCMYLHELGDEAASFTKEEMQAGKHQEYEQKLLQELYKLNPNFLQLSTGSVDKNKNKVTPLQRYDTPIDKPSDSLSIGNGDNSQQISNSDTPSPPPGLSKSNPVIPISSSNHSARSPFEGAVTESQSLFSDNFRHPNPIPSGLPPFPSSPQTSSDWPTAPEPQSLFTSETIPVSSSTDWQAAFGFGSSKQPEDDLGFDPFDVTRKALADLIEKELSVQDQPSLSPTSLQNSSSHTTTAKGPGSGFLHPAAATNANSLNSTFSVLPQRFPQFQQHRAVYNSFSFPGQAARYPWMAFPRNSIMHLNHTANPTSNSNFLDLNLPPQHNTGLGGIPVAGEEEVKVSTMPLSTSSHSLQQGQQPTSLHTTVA
Sequence of UniProt Q14061 (Q14061 whole entry, looked up): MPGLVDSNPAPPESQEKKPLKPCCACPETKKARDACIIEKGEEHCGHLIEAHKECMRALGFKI

Row | Target | log2 fold change
1 | CLUH, A0A494C0R8 | 0.07
2 | CLINT1 isoform 3 (UniProt Q14677) | -0.044
3 | CLPP (UniProt Q16740) | -0.028
4 | COX7B (UniProt P24311) | 0.085
5 | CLN5 (UniProt O75503) | -0.02
6 | CDK19 (UniProt Q9BWU1) | 0.003
7 | CAV2 (UniProt P51636) | 0.025
8 | CDK5 (UniProt Q00535) | 0.017
9 | CLTB (UniProt P09497) | 0.008
10 | COG2 (UniProt Q14746) | 0.257
11 | C15orf41 (UniProt Q9Y2V0) | 0.115
12 | CNOT4 isoform 9 (UniProt O95628) | 0.175
13 | C19orf54 (UniProt Q5BKX5) | -0.027
14 | CCND3 (UniProt P30281) | 0.09
15 | CDCA2 (UniProt Q69YH5) | -0.082
16 | CD84 (UniProt Q9UIB8) | -0.032
17 | CORO2A (UniProt Q92828) | 0.034
18 | CLUH (UniProt O75153) | -0.043
19 | CNN3 (UniProt Q15417) | 0.041
20 | CENPE (UniProt Q02224) | 0.011
21 | CCNDBP1 (UniProt O95273) | -0.086
22 | CLSPN (UniProt Q9HAW4) | -0.083
23 | CLPTM1L (UniProt Q96KA5) | -0.022
24 | CMTM3 (UniProt Q96MX0) | 0.002
25 | CLN8 (UniProt Q9UBY8) | 0.003
26 | CLCN3 (UniProt P51790) | -0.032
27 | CEBPZOS (UniProt A8MTT3) | 0.05
28 | COX17 (UniProt Q14061) | -0.117

Compound: C1CN(CCC1(CC2=CC=C(C=C2)Cl)N)C3=NC=NC4=C3C=CN4
Experiment: as above
Outline: as §1

Row | Target | log2 fold change
29 | CLUH, A0A494C0R8 | 0.05
30 | CLINT1 isoform 3 (UniProt Q14677) | 0.042
31 | CLPP (UniProt Q16740) | 0.022
32 | COX7B (UniProt P24311) | 0.016
33 | CLN5 (UniProt O75503) | -0.285
34 | CDK19 (UniProt Q9BWU1) | 0.021
35 | CAV2 (UniProt P51636) | -0.021
36 | CDK5 (UniProt Q00535) | 0.038
37 | CLTB (UniProt P09497) | 0.023
38 | COG2 (UniProt Q14746) | -0.065
39 | C15orf41 (UniProt Q9Y2V0) | 0.075
40 | CNOT4 isoform 9 (UniProt O95628) | 0.455
41 | C19orf54 (UniProt Q5BKX5) | -0.543 (active)
42 | CCND3 (UniProt P30281) | -0.043
43 | CDCA2 (UniProt Q69YH5) | 0.256
44 | CD84 (UniProt Q9UIB8) | 0.111
45 | CORO2A (UniProt Q92828) | 0.031
46 | CLUH (UniProt O75153) | -0.027
47 | CNN3 (UniProt Q15417) | -0.116
48 | CENPE (UniProt Q02224) | 0.032
49 | CCNDBP1 (UniProt O95273) | -0.068
50 | CLSPN (UniProt Q9HAW4) | 0.033
51 | CLPTM1L (UniProt Q96KA5) | 0.017
52 | CMTM3 (UniProt Q96MX0) | 0.051
53 | CLN8 (UniProt Q9UBY8) | -0.171
54 | CLCN3 (UniProt P51790) | 0.055
55 | CEBPZOS (UniProt A8MTT3) | -0.03
56 | COX17 (UniProt Q14061) | 0
